The results in this text go back to ChEMBL document CHEMBL4513141, “CO-ADD screening of NIH (USA) - Clinical Collection” (2021).

Entries with a potency or affinity are not part of this list.

In this test the test system is Cryptococcus neoformans. The following applies: Concentration 20 uM; ASSAY_TEST Inhibition of Fungal Growth; detection method Resazurin; Absorption (OD600-OD570); plate type 384well; NBS; CORNING #3640. A general note: Alamar Blue is a resazurin reagent that responds to reducing activity.
Broadly, the Inhibition is the relative decrease from the control value, in per cent. On to `CC(NC(C)(C)C)C(=O)c1cccc(Cl)c1.Cl` (configuration not stated) [BUPROPION HYDROCHLORIDE], for which the Inhibition was found to be 3.12%.
The same measure for `Br.CN1[C@@H]2CC(OC(=O)[C@H](CO)c3ccccc3)C[C@H]1[C@@H]1O[C@@H]12.O.O.O` (some centres not stated): -4.17%; for `Cl.FC(F)(F)c1cccc(N2CCNCC2)c1` [N- (3-TRIFLUOROMETHYLPHENYL)PIPERAZINE HYDROCHLORIDE (TFMPP)]: -3.92%.
The same measure for `CC(COc1ccccc1)N(CCCl)Cc1ccccc1.Cl` (configuration not stated) [PHENOXYBENZAMINE HYDROCHLORIDE]: -10.83%; for `CC(C)NCC(O)c1ccc(O)c(O)c1.Cl` (configuration not stated) [ISOPROTERENOL HYDROCHLORIDE]: 0.22%.
The result for `C[C@]12CC[C@H](O)CC1=CC[C@@H]1[C@@H]2CC[C@@]2(C)[C@H]1CC[C@]2(C)O` [METHANDRIOL] reads 2.63%; that for `CC[C@@H](C(N)=O)N1CCCC1=O`, -2.67%.
For `CCOC(=O)C1(c2ccccc2)CCN(CCC(C#N)(c2ccccc2)c2ccccc2)CC1.Cl` [DIPHENOXYLATE HYDROCHLORIDE], the Inhibition is -16.2%.
Turning to `CCOC(=O)C1=C(COCCN)NC(C)=C(C(=O)OC)C1c1ccccc1Cl` (configuration not stated) [AMLODIPINE], the Inhibition was -10.38%.
The result for `O=C(O)CCCc1ccc(N(CCCl)CCCl)cc1` [CHLORAMBUCIL] reads 0.85%.
Consider `Cc1c(OCC(F)(F)F)ccnc1C[S+]([O-])c1nc2ccccc2[nH]1` (configuration not stated) [LANSOPRAZOLE], for which the Inhibition was -23.82%.
Take `Cc1ccnc2c1NC(=O)c1cccnc1N2C1CC1` [NEVIRAPINE]: the Inhibition is -2.57%.
